USP7 inh – inhibitors of human USP7 deubiquitinase; inhibition, % at 20 µM; AID 1645854; purified USP7, Ub-rhodamine cleavage fluorescence; Q93009; 0.3% of 47,000 active
OTUD3 inh – human OTUD3 deubiquitinase inhibition; purified OTUD3, Ub-rhodamine fluorescence, 2 h; AID 1645858; inhibition, % at 25 µM; Q5T2D3; 0.7% of 47,000 active
UCHL1 block – inhibitors of human UCHL1 deubiquitinase; P09936; purified UCHL1, Ub-rhodamine cleavage fluorescence; inhibition, % at 20 µM; 0.2% of 47,000 active
Target sequence (P09936 whole entry, looked up): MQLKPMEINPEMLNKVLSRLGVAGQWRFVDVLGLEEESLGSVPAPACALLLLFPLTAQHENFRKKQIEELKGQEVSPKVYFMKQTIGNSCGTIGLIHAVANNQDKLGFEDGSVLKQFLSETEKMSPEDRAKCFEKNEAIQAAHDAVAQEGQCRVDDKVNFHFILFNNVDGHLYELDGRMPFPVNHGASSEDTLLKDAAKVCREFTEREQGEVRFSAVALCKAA
* hit, by the source's call. The list is not random: actives were taken first. Their share in the collection is about 1.1%. Rule as the data show it: active = inhibition above about 30%; inactive = the rest.

SMILES	USP7 inh	OTUD3 inh	UCHL1 block
COc1ccc(NC(=O)c2oc(=O)c3ccccc3c2-c2ccccc2)cc1Cl	10	0	6
COc1ccc(/C=C/C(=O)N2CCc3ccccc32)cc1S(=O)(=O)N1CCOCC1	4	54*	4
O=C(NC1CCCC1)c1nnc2ccc(-c3ccccc3)nn12	-6	2	-2
O=C1C=C(O)c2c(O)cc(O)cc2C1=O	85*	99*	94*
Cc1ccc(N2CC(c3nc4ccccc4n3CCCCOc3ccccc3)CC2=O)cc1 (stereo not given)	13	26	8
O=C(COC(=O)c1ccccc1NS(=O)(=O)c1ccc2c(c1)OCCO2)c1ccc([N+](=O)[O-])cc1	6	-10	-1
CC1=C(O)C(=O)C(C2=C(O)C(=O)C(C)=C(O)C2=O)=C(O)C1=O	-132	23	5
O=C(C1CC1c1ccccc1)N1CCN(c2ccccc2)CC1 (stereo not given)	-14	-34	-5
CCn1nc(C)c(CNC(=O)c2[nH]c3ccc(C)cc3c2NC(=O)c2cccc(C)c2)c1C	16	71*	7
COc1ccc(OC)c(CC2(NC(=O)c3ccccc3)N=C3C=CC=CN3C2=O)c1 (stereo not given)	5	17	3
O=C(Cn1c(=O)n(Cc2ccncc2)c(=O)c2ncccc21)Nc1ccccc1	1	5	0
COc1ccc(-c2cc3nc(C4CCN(C(=O)OC(C)(C)C)CC4)c(C(=O)Nc4ccc(C)c(Cl)c4)cn3n2)cc1	4	2	-5
COc1cc(NC(=O)Cn2c(=O)n(-c3ccc(CC(=O)NC4CCCC4)cc3)c(=O)c3ccccc32)cc(OC)c1	17	43*	-1
CC(C)(C)n1ncc2c(=O)n(CC(=O)OCc3ccccc3)cnc21	0	-3	1
CCc1nc2sc(C)nn2c1S(=O)(=O)N1CCCCCC1	-10	-6	-3
CCOc1ccc(-c2cc3nc(C4CCN(C(=O)OC(C)(C)C)CC4)c(C(=O)Nc4cc(F)ccc4F)cn3n2)cc1	9	31*	-6
COc1cc(C)c2c(=O)c3c(oc2c1)C(=O)c1c(O)c(OC)cc(O)c1C3=O	-63	33*	11
CCc1cc(=O)n(CC(=O)Nc2cc(C)ccc2OC)c(N2CCOCC2)n1	3	37*	3
COCCN1CC(=O)N2C(c3ccc([N+](=O)[O-])cc3)c3[nH]c4ccccc4c3C[C@H]2C1=O (stereo not given in full)	2	3	2
CC(C)(C)n1ncc2c(=O)n(CC(=O)N3CCCc4ccccc43)cnc21	45*	1	-2
N#Cc1cccc(NC2c3ncccc3C(=O)N2Cc2ccc(F)cc2)c1 (stereo not given)	-10	-25	-2
Cc1c(C#N)c2ccccc2n1CC(=O)NC1CCCCCC1	5	0	0
O=C(Cn1c(=O)n(-c2ccc(CC(=O)NC3CCCC3)cc2)c(=O)c2ccccc21)Nc1ccccc1[N+](=O)[O-]	0	29	2
Cc1nc(-c2ccc(C(=O)Nc3cccc(F)c3)cc2)cs1	8	1	1
COc1ccc2[nH]cc(CCN=C(NC(=O)C(C)C)Nc3nc(C)cc(C)n3)c2c1	4	1	6
SMILES	USP7 inh	OTUD3 inh	UCHL1 block
Oc1cc(O)cc(/C=C/c2ccc(O)c(O)c2)c1	-140	47*	1
Cc1nc(-c2cccc(N3CC(C(=O)NC4CCCC4)CC3=O)c2)no1 (stereo not given)	-1	-9	1
CSc1nc2ncc3c(=O)n(CCN4CCOCC4)ccc3n2n1	7	7	2
CCCCCCCC/C=C\CCCCCCCc1cc(O)cc(O)c1C(=O)O	4	6	0
COc1ccc(C(=O)/C=C\c2cn(CCC(=O)O)nc2-c2ccc(OC)c(OC)c2)cc1	3	16	-2
CCn1cc(-c2ccnc3cc(C(=O)NC4(C)COC4)nn23)c(C)n1	7	5	4
Cc1noc(-c2ccc3nnc(CC(=O)Nc4ccc(F)c(C)c4)n3c2)n1	1	-5	-3
CC1CCN(C(=O)Nc2cccc(C#N)c2)Cc2nc3ccccc3n21 (stereo not given)	4	7	-1
O=C(NC1CCCC1)N1CC[C@@H]2CN(Cc3ccccc3)S(=O)(=O)[C@@H]2CC1	-1	0	-2
CS(=O)(=O)c1ccc(-c2nnc(NC(=O)c3ccco3)o2)cc1	4	10	0
Cc1ccc(-n2nc(C(=O)Nc3ccc(C)cn3)c3ncn(C)c(=O)c32)cc1	30	36*	14
Cc1cccc(C(=O)Nc2nccn(-c3ccc4c(c3)CCC4)c2=O)c1	-5	3	0
N=C1/C(=C/c2cn(Cc3ccccc3F)c3ccccc23)C(=O)N=C2SC(C(F)(F)F)=NN12	41*	-123	6
O=C(COC(=O)CC1CCCCC1)Nc1cccc(S(=O)(=O)N2CCCCC2)c1	10	20	10
C[C@H](Cc1cc2c(cc1O)OCO2)[C@@H](C)Cc1cc2c(cc1O)OCO2	19	93*	25
